{
  "source": "PubChem BioAssay (Tox21)",
  "key": {"[1]": {"test": "cAMP Responsive Elements (CRE) small molecule antagonists, cell-based qHTS assay: qHTS cell viability counter screen (AID 2060913); also: nearly all actives have a fitted effect of over 40% in size", "details": "CRE-bla HEK293T viability, CellTiter-Glo luminescence, 5 h; series mostly up to 92.4 µM", "how_it_was_run": "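Steps: cells plated and held 18 hrs at 37 C/5% CO2; compounds and NKH477 (0.25 uM final) added; 3 hrs incubation; reporter substrate read; CellTiter-Glo added to measure cytotoxicity by luminescence.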"}, "[2]": {"test": "cAMP Responsive Elements (CRE) small molecule agonists, cell-based qHTS assay: qHTS cell viability counter screen (AID 2060914); also: nearly all actives have a fitted effect of over 50% in size", "details": "CRE-bla HEK293T viability, CellTiter-Glo luminescence, 5 h; series mostly up to 92.4 µM", "how_it_was_run": "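In the same wells as the reporter read, viability of CRE-bla HEK 293T cells was quantified by CellTiter-Glo luminescence after a 3 h compound exposure.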"}},
  "note": "Inconclusive results are not listed. A call without a number means that no potency is given here. Activity calls are given as the source filed them. Calls follow the shape of the dose curve; as a rule, active = well fitted cell-killing curve with a large enough effect in the repeat runs; inconclusive = weak or mixed curves, or effect the other way; inactive = flat fitted curve, though single readings scatter.",
  "data": [
    {"smiles": "O=C(O)C(F)(F)C(F)(F)C(F)(F)C(F)(F)C(F)(F)F", "values": [
      {"measurement": "Potency", "setting": "[1]", "result": "inactive"},
      {"measurement": "Potency", "setting": "[2]", "result": "inactive"}
    ]},
    {"smiles": "c1ccc(CN2CCNCC2)cc1", "values": [
      {"measurement": "Potency", "setting": "[1]", "result": "inactive"},
      {"measurement": "Potency", "setting": "[2]", "result": "inactive"}
    ]},
    {"smiles": "CCC(OC(C)=O)C(CC(C)NC)(c1ccccc1)c1ccccc1", "note": "(stereo unspecified)", "values": [
      {"measurement": "Potency", "setting": "[1]", "result": "inactive"},
      {"measurement": "Potency", "setting": "[2]", "result": "inactive"}
    ]},
    {"smiles": "Cl/C=C/CCl", "values": [
      {"measurement": "Potency", "setting": "[1]", "result": "inactive"},
      {"measurement": "Potency", "setting": "[2]", "result": "inactive"}
    ]},
    {"smiles": "CC[N+]1(C)CCCC(OC(=O)C(O)(c2ccccc2)c2ccccc2)C1", "note": "(stereo unspecified)", "values": [
      {"measurement": "Potency", "setting": "[1]", "result": "inactive"},
      {"measurement": "Potency", "setting": "[2]", "result": "inactive"}
    ]},
    {"smiles": "O=C(Cl)OCCOCCOC(=O)Cl", "values": [
      {"measurement": "Potency", "setting": "[1]", "result": "inactive"},
      {"measurement": "Potency", "setting": "[2]", "result": "inactive"}
    ]},
    {"smiles": "Cc1cc(Cl)ccc1OCCCC(=O)O", "values": [
      {"measurement": "Potency", "setting": "[1]", "result": "inactive"},
      {"measurement": "Potency", "setting": "[2]", "result": "inactive"}
    ]},
    {"smiles": "C=CCOC(=O)c1ccccc1N", "values": [
      {"measurement": "Potency", "setting": "[1]", "result": "inactive"},
      {"measurement": "Potency", "setting": "[2]", "result": "inactive"}
    ]},
    {"smiles": "O=P(OCC(Br)CBr)(OCC(Br)CBr)OCC(Br)CBr", "note": "(stereo unspecified)", "values": [
      {"measurement": "Potency", "setting": "[1]", "result": "inactive"},
      {"measurement": "Potency", "setting": "[2]", "result": "inactive"}
    ]},
    {"smiles": "Cc1cc(Cl)ccc1O", "values": [
      {"measurement": "Potency", "setting": "[1]", "result": "inactive"},
      {"measurement": "Potency", "setting": "[2]", "result": "inactive"}
    ]},
    {"smiles": "CCOS(=O)(=O)OCC", "values": [
      {"measurement": "Potency", "setting": "[1]", "result": "inactive"},
      {"measurement": "Potency", "setting": "[2]", "result": "inactive"}
    ]},
    {"smiles": "c1coc(-c2nc3ccccc3[nH]2)c1", "values": [
      {"measurement": "Potency", "setting": "[1]", "result": "inactive"},
      {"measurement": "Potency", "setting": "[2]", "result": "inactive"}
    ]},
    {"smiles": "Cl/C=C\\Cl", "values": [
      {"measurement": "Potency", "setting": "[1]", "result": "inactive"},
      {"measurement": "Potency", "setting": "[2]", "result": "inactive"}
    ]},
    {"smiles": "O=C(O)C(Br)(Br)Br", "values": [
      {"measurement": "Potency", "setting": "[1]", "result": "inactive"},
      {"measurement": "Potency", "setting": "[2]", "result": "inactive"}
    ]},
    {"smiles": "CCN(CC)C(C)C(=O)c1ccccc1", "note": "(stereo unspecified)", "values": [
      {"measurement": "Potency", "setting": "[1]", "result": "inactive"},
      {"measurement": "Potency", "setting": "[2]", "result": "inactive"}
    ]},
    {"smiles": "CC(C)(COCC1CO1)COCC1CO1", "note": "(stereo unspecified)", "values": [
      {"measurement": "Potency", "setting": "[1]", "result": "inactive"},
      {"measurement": "Potency", "setting": "[2]", "result": "inactive"}
    ]},
    {"smiles": "N#C/C=C/c1ccccc1", "values": [
      {"measurement": "Potency", "setting": "[1]", "result": "inactive"},
      {"measurement": "Potency", "setting": "[2]", "result": "inactive"}
    ]},
    {"smiles": "CCCN(CCOc1c(Cl)cc(Cl)cc1Cl)C(=O)n1ccnc1", "values": [
      {"measurement": "Potency", "setting": "[1]", "result": "inactive"},
      {"measurement": "Potency", "setting": "[2]", "result": "inactive"}
    ]},
    {"smiles": "CCOCCOC(C)=O", "values": [
      {"measurement": "Potency", "setting": "[1]", "result": "inactive"},
      {"measurement": "Potency", "setting": "[2]", "result": "inactive"}
    ]},
    {"smiles": "CCCSP(=O)(OCC)Oc1ccc(Br)cc1Cl", "note": "(stereo unspecified)", "values": [
      {"measurement": "Potency", "setting": "[1]", "result": "inactive"},
      {"measurement": "Potency", "setting": "[2]", "result": "inactive"}
    ]},
    {"smiles": "CCOP(=S)(OCC)Oc1ccc2c(C)c(Cl)c(=O)oc2c1", "values": [
      {"measurement": "Potency", "setting": "[1]", "result": "inactive"},
      {"measurement": "Potency", "setting": "[2]", "result": "inactive"}
    ]},
    {"smiles": "CNC(=O)Oc1ccc(N(C)C)c(C)c1", "values": [
      {"measurement": "Potency", "setting": "[1]", "result": "inactive"},
      {"measurement": "Potency", "setting": "[2]", "result": "inactive"}
    ]},
    {"smiles": "[Cl][Sb]([Cl])[Cl]", "values": [
      {"measurement": "Potency", "setting": "[1]", "result": "inactive"},
      {"measurement": "Potency", "setting": "[2]", "result": "inactive"}
    ]}
  ]
}
